Data as given in the supplement of paper PMC13380429.

Tests used:
[1] = test system: Vero E6 infected with SARS-CoV-2; experiment: morphology score (similarity to uninfected cells); higher = more like uninfected cells; settings: 24 h
[2] = test system: Vero E6 infected with SARS-CoV-2; experiment: SARS-CoV-2 infection rate relative to infected DMSO; higher = more infection, active = 60 or less; settings: 24 h

| SMILES | morphology score [1] | SARS-CoV-2 infection rate [2] |
| --- | --- | --- |
| CO/N=C1\CN(c2nc3c(cc2F)c(=O)c(C(=O)O)cn3C2CC2)CC1CN (centres undefined) [gemifloxacin] (10 µM) | 0.163 | 91.5% (inactive) |
| CCOc1c(N2CCOCC2)cnn(C)c1=O [emorfazone] (10 µM) | 0.185 | 100% (inactive) |
| Cc1ccc(S(=O)(=O)N2CCC[C@H]2c2ccc(F)cc2)cc1 (10 µM) | -0.114 | 110% (inactive) |
| COC(=O)[C@@H]1C[C@H](OC(C)=O)C(=O)[C@H]2[C@@]1(C)CC[C@H]1C(=O)O[C@H](c3ccoc3)C[C@]21C [salvinorin-A] (10 µM) | 0.127 | 100% (inactive) |
| Cc1ccc2c(Cl)cc(Cl)c(O)c2n1 [chlorquinaldol] (10 µM) | 0.0549 | 99% (inactive) |
| CC(C)(C)OC(=O)N[C@H]1CCCCC/C=C\[C@@H]2C[C@@]2(C(=O)NS(=O)(=O)C2CC2)NC(=O)[C@@H]2C[C@@H](OC(=O)N3Cc4cccc(F)c4C3)CN2C1=O [danoprevir] (10 µM) | -0.0154 | 114% (inactive) |
| CN1CCN(C2CCN(C(=O)Nc3cc(Oc4ccc(NC(=O)C5(C(=O)Nc6ccc(F)cc6)CC5)c(F)c4)ccn3)CC2)CC1 [golvatinib] (0.833333 µM) | 0.0621 | 104% (inactive) |
| N#C/C(=C\c1ccc(O)c(O)c1)C(=O)NCCCc1ccccc1 (0.833333 µM) | -0.0747 | 119% (inactive) |
| CCCCCCCC(=O)N[C@H](CN1CCCC1)[C@H](O)c1ccc2c(c1)OCCO2 [eliglustat] (10 µM) | 0.2 | 92.5% (inactive) |
| NS(=O)(=O)c1cc2c(cc1Cl)NC(CC1CCCC1)NS2(=O)=O (centres undefined) [cyclopenthiazide] (10 µM) | 0.129 | 100% (inactive) |
| CCCn1c(=O)c2nc(C34CC5CC(CC3C5)C4)[nH]c2n(CCC)c1=O (10 µM) | 0.134 | 94% (inactive) |
| COc1cc(OC)c(C(=O)CCCN2CCCC2)c(OC)c1 [buflomedil] (10 µM) | 0.0545 | 102% (inactive) |
| N#C/C(=C1/SC[C@@H](c2ccc(Cl)cc2Cl)S1)n1ccnc1 [luliconazole] (10 µM) | 0.0257 | 104% (inactive) |
| Cc1cc(N2CCN([C@@H]3CN[C@H](C(=O)N4CCSC4)C3)CC2)n(-c2ccccc2)n1 [teneligliptin] (10 µM) | 0.062 | 112% (inactive) |
| O=C(N[C@@H](Cc1c[nH]c2ccccc12)C(=O)O)c1ccc(Cl)cc1 [benzotript] (10 µM) | -0.049 | 104% (inactive) |
| CCCN(C/C=C/I)C1CCc2cccc(O)c2C1 (centres undefined) [8-hydroxy-PIPAT] (10 µM) | -0.0478 | 106% (inactive) |

| SMILES | morphology score [1] | SARS-CoV-2 infection rate [2] |
| --- | --- | --- |
| CC(=O)CC/C=C(\C)CC/C=C(\C)CC/C=C(\C)CCC=C(C)C [teprenone] (10 µM) | 0.0677 | 101% (inactive) |
| c1ccc2c(c1)CCCc1cc(NCCN3CCOCC3)nnc1-2 (10 µM) | -0.11 | 116% (inactive) |
| N=C(N)Nc1ccc(Cl)cc1 [4-chlorophenylguanidine] (10 µM) | -0.231 | 114% (inactive) |
| COc1cc(NC(=O)c2ccccn2)ccc1Cl (10 µM) | 0.133 | 96.5% (inactive) |
| CC(/C=C/C(=O)NO)=C\[C@@H](C)C(=O)c1ccc(N(C)C)cc1 [trichostatin-a] (0.833333 µM) | -0.0945 | 108% (inactive) |
| Cc1cc(C)c2c(c1)[C@@H](N(Cc1cc(C(F)(F)F)cc(C(F)(F)F)c1)c1nnn(C)n1)CCCN2C[C@H]1CC[C@H](C(=O)O)CC1 [evacetrapib] (10 µM) | 0.0498 | 97% (inactive) |
| CCCCc1nc(Cl)c(C(=O)O)n1Cc1ccc(-c2ccccc2-c2nn[nH]n2)cc1 [carboxylosartan] (10 µM) | -0.00666 | 106% (inactive) |
| CCc1cnc(N2CCC(c3nc(COc4ccc(-n5cnnn5)cc4)cs3)CC2)nc1 (10 µM) | 0.0438 | 97% (inactive) |
| C[C@@H]1C[C@H]2[C@@H]3C[C@H](F)C4=CC(=O)C=C[C@]4(C)[C@@]3(Cl)[C@@H](O)C[C@]2(C)[C@H]1C(=O)COC(=O)C(C)(C)C [clocortolone-pivalate] (10 µM) | 0.067 | 98% (inactive) |
| CCN(CC)CCNC(=O)c1ccc(N)cc1 [procainamide] (10 µM) | 0.00737 | 116% (inactive) |
| O=C(NCc1ccc(Oc2ccccc2)cc1)c1nc(-c2cc(Br)c(O)c(Br)c2)no1 (0.833333 µM) | 0.0493 | 100% (inactive) |
| Cn1nc(-c2ccc(C(F)(F)F)cc2)nc2c(=O)n(C)c(=O)nc1-2 [walrycin-B] (0.833333 µM) | 0.4 | 86.5% (inactive) |
| CC[N+](CC)(CCNC(=O)C(=O)NCC[N+](CC)(CC)Cc1ccccc1Cl)Cc1ccccc1Cl [ambenonium] (10 µM) | 0.131 | 106% (inactive) |
| CC(=O)NC[C@H]1CN(c2ccc(-c3ccc(CNCc4cnn[nH]4)cc3)c(F)c2)C(=O)O1 [radezolid] (10 µM) | 0.0332 | 110% (inactive) |
| CCCC(=O)O[C@]1(C(=O)CO)CC[C@H]2[C@@H]3CCC4=CC(=O)CC[C@]4(C)[C@H]3[C@@H](O)C[C@@]21C [hydrocortisone-butyrate] (10 µM) | -0.0651 | 102% (inactive) |
| CN1CCC(CNc2ccc3ncc(-c4cccc(OC(F)(F)F)c4)n3n2)CC1 (0.833333 µM) | 0.201 | 108% (inactive) |
